PubChem BioAssay AID1345083 (National Center for Advancing Translational Sciences (NCATS), 2018)
The campaign covered roughly 94,000 compounds. About 6,200 (6.6%) were called active. About 31% were inconclusive and are not listed. The sample as a whole holds a higher share of actives than the screen did. Unmarked numbers belong to inactive results. Calls follow the shape of the dose curve; as a rule, active = well fitted inhibition curve with a large enough effect; inconclusive = small, poorly fitted or top-dose-only effect; inactive = flat fitted curve, though single readings scatter.

Experiment: Cytotoxic Profiling in HEK 293 Cell Line of Diverse Libraries Using Quantitative High-Throughput Screening; also: nearly all actives have a fitted effect of over 60% in size
Settings: HEK 293 viability, ATP luminescence (CellTiter-Glo), 48-72 h; series mostly up to 115 µM; activity change, negative = cytotoxicity: at the top concentration
How it was run: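 Read-out: CellTiter-Glo ATP luminescence. Cells: HEK 293, 250 cells/well. Exposure: 48 or 72 hr, 37 degree Celsius.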
% is scaled to controls: 0 for no effect and ±100 for the full control effect; potency is read from the fitted curve at half-maximal effect.

SMILES | activity change, negative = cytotoxicity | outcome | Potency
CC(C)CCN1CCc2c(n(Cc3cccnc3)n(-c3ccccc3)c2=O)C1 | 4.31% [at 172 µM] | – | –
CCN1CCC(N2CC[C@H](CO)[C@H](N(C)C)C2)CC1 | -0.762% | – | –
O=C1NC2(Cc3ccccc31)CN([S+](=O)([O-])c1cccc(C(F)(F)F)c1)C2 | – | inactive | –
CNC(=O)N1CCCC1c1nc(C2CN(C(=O)c3nccn3C)C2)no1 (configuration not stated) | – | inactive | –
NS(=O)(=O)c1ccc(F)c(C(=O)N[C@@H]2c3ccccc3C[C@@H]2O)c1 | -0.467% | – | –
Cc1noc2c(NC3CCCCC3)cc(-c3ccsc3)nc12 | – | – | 89.1 µM (active)
CCNC(=O)c1noc(-c2ccc[nH]c2=O)n1 | 10.7% | – | –
O=c1[nH]c(-c2ccncc2)nc2c1CCN(S(=O)(=O)N1CCCC1)C2 | – | inactive | –
Cc1oc(-c2cccc(Oc3ccccc3)c2)nc1CN1CCOC(CCN)C1 (configuration not stated) | – | – | 28.2 µM (active)
COC(=O)N1CCN(C(=O)c2cccc(-c3ccccc3OC)c2)CC1 | – | – | 63.1 µM (active)
COc1ccc(-n2nc(-c3ccccc3)n(CC(=O)N(C)CC(C)C)c2=O)cc1 | -13.5% | – | –
CC1(COCC2CC2)COc2ccc(C(=O)NCc3cccnc3)cc2N1 (configuration not stated) | -25.1% [at 172 µM] | – | –
COc1ccccc1CN1C(=O)COC[C@@H]1[C@H](O)c1ccc(NC(=O)c2ccc(C#N)cc2)cc1 | – | – | 39.8 µM (active)
COCCN1C(=O)c2cccn2CC1CNC(=O)c1ccccc1F (configuration not stated) | 4.36% | – | –
Fc1ccc(CN2CC(Oc3ccc(F)cc3F)C2)cc1 | – | inactive | –
NCC(=O)N1CCCC2(Cc3ccccc3CN2C(=O)c2cccc(Cl)c2)C1 (configuration not stated) | – | – | 70.8 µM (active)
COc1ccc(-c2cccc(C(=O)NCc3cccc(Cl)c3)c2)nn1 | – | – | 79.4 µM (active)
Cc1nc(N2CCC(C(=O)NCc3ccc(C(C)C)cc3)CC2)cc(C(F)(F)F)n1 | – | – | 31.6 µM (active)
O=C(NC1CCCN(c2cc(-c3ccc(Cl)cc3)[nH]n2)C1)c1ccccc1F (configuration not stated) | – | – | 44.7 µM (active)
Cc1cc2nc3n(c(=O)c2n1CC(=O)Nc1ccc(Br)cc1)CCCC3 | – | inactive | –
O=C(Cc1cccnc1)N1CCCC(c2nc(CCOCC3CCCC3)no2)C1 (configuration not stated) | -14.1% | – | –
O=C1c2cnc(-c3ccc(O)c(F)c3)nc2OCCN1Cc1ccccc1 | -28.2% [at 172 µM] | – | –
COc1ccc(CN2CCc3ncc(C(=O)Nc4ccccc4C)n3CC2)cn1 | – | inactive [at 172 µM] | –
Cc1ccc(-c2noc([C@@H]3Cc4nc[nH]c4CN3Cc3cccc(C#N)c3)n2)cc1 | – | – | 89.1 µM (active)
COc1ccc(-c2ccc(C(=O)NCc3ccc(F)cc3)cc2)nn1 | -8.21% [at 172 µM] | – | –

SMILES | activity change, negative = cytotoxicity | outcome | Potency
COc1ccc(-c2cc(N3CCCC(NC(=O)c4cccc(Cl)c4)C3)n[nH]2)cc1 (configuration not stated) | – | – | 44.7 µM (active)
COc1ccc(-c2cc(N3CCCC(NC(=O)c4ccsc4)C3)n[nH]2)cc1 (configuration not stated) | – | – | 35.5 µM (active)
O=C1NCCCCCN(Cc2cccnc2)[C@@H]2CN(C(=O)C3CCCCC3)CC[C@@H]12 | -21.9% | – | –
O=C(c1cc(F)ccc1F)N1CCCC2(C1)NC(=O)N(Cc1ccccc1)C2=O (configuration not stated) | -8.4% | – | –
CN1CC(=O)N(c2cccnc2)Cc2c1ncnc2N1CCN(c2ccccn2)CC1 | 3.25% | – | –
O=C(Cc1cccnc1)N1CCc2onc(-c3ccc(F)c(F)c3)c2C1 | -5.33% | – | –
COC1C(=O)N(c2cccc(F)c2)C12CCN(C(=O)C1(c3ccccc3)CC1)CC2 (configuration not stated) | – | – | 44.7 µM (active)
COCCN1C(=O)[C@@H]2C[C@@H](CN2C(=O)Nc2ccccc2)Oc2ccccc21 | -6.62% [at 172 µM] | – | –
Cc1ccc(C(=O)NC2CCN(c3cc(-c4cccs4)[nH]n3)C2)cc1 (configuration not stated) | -25.9% | – | –
COc1ccc(CN2CCCC(c3[nH]ccc3C(N)=O)C2)cc1Cn1ccnc1 (configuration not stated) | 2.51% | – | –
COc1ccc(-c2ccccc2CN)cc1 | -3.51% [at 172 µM] | – | –
COCc1ccc2c(c1)c(OC(C)(C)C(=O)N1CCN(C)CC1)nn2Cc1cccnc1 | – | inactive [at 172 µM] | –
CN1C[C@H](NCc2nccn2C)CCC[C@@H](C(=O)NC2CC2)CC1=O | -8.8% [at 172 µM] | – | –
CNC(=O)c1cc(C)nc2onc(C3CCCN3C(=O)C3CCCC3)c12 (configuration not stated) | -7.89% | – | –
CCCCCC(=O)N1CC[C@H]2COC(=O)N2c2cc(F)ccc2C1 | -1.72% [at 172 µM] | – | –
O=C1CCC2(CCCN(C(=O)c3ccc(F)cc3)C2)CN1CCc1cnc[nH]1 (configuration not stated) | -7.95% | – | –
CN(C)CC(O)COc1ccc(CN(C)C2CCSCC2)cc1 (configuration not stated) | 2.5% | – | –
O=[S+]1([O-])NC2(CCN(Cc3ccccc3)CC2)COc2ccccc21 | -3.51% | – | –
CN1CCN(C2CCOC3(CCN(S(=O)(=O)c4cn(C)cn4)CC3)C2)CC1 (configuration not stated) | 6.96% | – | –
O=C(NCC1CC1)C1CCCN(C2CCN(Cc3ccncc3)CC2)C1 (configuration not stated) | -7.71% | – | –
O=C(NC1CCCN(c2cc(-c3ccc(Cl)cc3)[nH]n2)C1)c1ccncc1 (configuration not stated) | – | – | 39.8 µM (active)
COc1ccccc1NC(=O)N1CCC2(CCNC(=O)CC2)CC1 | -2.63% | – | –
O=C(c1cnccn1)N1CCC2(COc3ncccc3[S+](=O)([O-])N2)C1 (configuration not stated) | -22.4% | – | –
O=C(c1ccccc1F)N1CCCC2(CN[S+](=O)([O-])c3cccnc3N2)C1 (configuration not stated) | -1.19% | – | –
O=C1NCCCCCCN(C(=O)Cc2cccnc2)[C@@H]2C[C@@H](c3nc(-c4cnccn4)no3)C[C@H]12 | – | inactive | –

SMILES | activity change, negative = cytotoxicity | outcome | Potency
Cc1noc(C)c1S(=O)(=O)N1CCCN(c2nc3ncccc3o2)CC1 | 0.408% | – | –
COc1ccc(C2(C(=O)NCc3cccc(C(F)(F)F)c3)CCOCC2)cc1 | -18.9% | – | –
CCCN(CC1CCOC1)C(=O)Nc1cc(C)ccc1OC (configuration not stated) | 4.73% | – | –
CC(=O)NCC(=O)N1Cc2ccccc2CC2(CCCN2Cc2cccnc2)C1 (configuration not stated) | – | inactive | –
Cc1noc(C)c1S(=O)(=O)N1CCC(c2noc(-c3ccccn3)n2)C1 (configuration not stated) | -0.0231% | – | –
N#Cc1ccc(S(=O)(=O)N2CC(n3cc(C(=O)NCc4ccccc4)nn3)C2)cc1 | – | – | 50.1 µM (active)
COCCNC(=O)c1ccc(CC2CCNCC2)cc1 | -45.9% | – | –
CCOc1ccc(NC(=O)N2CCC3(CC2)SCC(=O)N3Cc2ccco2)cc1 | -2.92% | – | –
O=C(NC[C@H]1O[C@@H](CO)[C@@H](O)[C@H]1N1CCN(c2ccccc2)CC1)c1ccccc1Cl | -0.559% | – | –
Cc1ccccc1N1Cc2c(NCC(C)(C)C)ncnc2N(C)CC1=O | -13.2% | – | –
COCc1nnc2n1CCC(NC(=O)NCCc1ccccc1)CC2 (configuration not stated) | -2.98% | – | –
Cc1ccccc1C(=O)NCc1c[nH]c2ncccc12 | -4.04% [at 172 µM] | – | –
CN(C)CCNC(=O)C[C@@H]1c2nc(NC(=O)c3ccc(C(C)(C)C)cc3)sc2C[C@@H]2[C@](C)(CO)[C@H](O)CC[C@]21C | – | – | 31.6 µM (active)
O=C(NCc1c[nH]c2ncccc12)c1ccccn1 | – | inactive | –
COc1ccc(-c2ccc(C(=O)NCc3ccccc3Cl)cc2)nn1 | -9.88% [at 172 µM] | – | –
CC(=O)N1CCc2[nH]cnc2C12CCN(C(=O)c1ccc(C)c(C)c1)CC2 | -17.9% | – | –
CCC(c1ccccn1)N(C)C(=O)c1cc(COc2ccccc2)[nH]n1 (configuration not stated) | -18.1% | – | –
O=C(CN1C(=O)NC2(CCOCC2)C1=O)Nc1cccc(Br)c1 | -9.49% | – | –
COc1ccccc1CN1CC[C@H](CNC(C)=O)[C@H](N(C)C)C1 | – | inactive | –
COc1ccc(-c2nc3c(c(=O)[nH]2)CCN(C(=O)Cc2ccc(OC)c(Cl)c2)C3)cc1 | 6.92% | – | –
CC(=O)N1CCN(C(=O)c2cc(-c3cccc(F)c3)nc3c2cnn3C)CC1 | 2.75% | – | –
Cc1ccc(NC(=O)c2nnn3c2COC(c2ccc(F)cc2)C3)c(Br)c1 (configuration not stated) | 2.77% | – | –
CN(CC1CCOC1)S(=O)(=O)c1ccccc1C(F)(F)F (configuration not stated) | -3.67% | – | –
Cc1ccc(-c2cn3cc(C(=O)NCc4cccnc4)nc3s2)cc1 | – | – | 44.7 µM (active)
N#Cc1cccc(NC(=O)O[C@@H]2CO[C@H]3[C@@H]2OC[C@@H]3Nc2nccc(-c3ccccc3)n2)c1 | – | – | 22.4 µM (active)

SMILES | activity change, negative = cytotoxicity | outcome | Potency
Cc1ccc(Cl)cc1NC(=O)N1C[C@@H](F)C[C@H]1C(=O)N1CCCCC1 | – | inactive | –
CN1Cc2ncnc(N3CCCCC3)c2CN(c2ccccc2)C1=O | -7.24% [at 172 µM] | – | –
CNC(=O)[C@@H]1C[C@@H](O)CN1C1CCN(C(=O)C2(c3ccccc3)CC2)CC1 | -19.2% | – | –
COc1ccc(C(=O)N2CCCN(C(=O)C3CC3)C(c3ccccc3)CC(=O)NCC2)cn1 (configuration not stated) | – | inactive | –
CC1=C[C@@H](CNC2CCN(C)CC2)[C@H](C(C)C)C[C@H]1Cc1nc2ccccc2[nH]1 | – | – | 28.2 µM (active)
O=S(=O)(Cc1cccc(F)c1)N1CCC(C2CCNC2)CC1 (configuration not stated) | -18.2% | – | –
Cc1cnc(C(=O)N2CC[C@H](CO)[C@H](N(C)C)C2)cn1 | -7.91% | – | –
COC[C@H]1C[C@@H](NC(=O)c2cc(C)oc2C(F)(F)F)[C@H](O)[C@@H]1O | -0.359% [at 172 µM] | – | –
COc1cc(CN2CCC3(CC2)CC(O)CCO3)ccc1F (configuration not stated) | 1.59% | – | –
COc1ccccc1CC(=O)NCc1nnc2c(-c3nc(C(C)C)no3)cccn12 | -10% | – | –
Cc1cc(C)n(CC(=O)N2CCC3(CC2)NCCc2c3[nH]c3ccccc23)n1 | -4.91% | – | –
CCN(Cc1ccccc1)C(=O)CC1CCCN(c2cnn(CCOC)c(=O)c2)C1 (configuration not stated) | -1.1% | – | –
CC1(C)[C@H](Cc2cc(CC3CCCCC3)on2)C[C@@H]1NC1CCOCC1 | – | – | 28.2 µM (active)
CC(C)C1=NOC2(CCN(C(=O)c3ccccc3F)C2)C1 (configuration not stated) | – | inactive [at 172 µM] | –
CC(=O)N1CCC([C@@H]2CN(Cc3cc(F)c(F)cc3F)C[C@H]2CO)CC1 | -4.04% | – | –
CC(C)c1nnc(C2CN(C(=O)c3ccc4ccccc4n3)CC23CCOCC3)o1 (configuration not stated) | -0.559% | – | –
C=CCNC(=O)c1cn2c(n1)CN(C(=O)c1ccccc1F)CC2 | 2.59% | – | –
CN(C)C1(CC2CC2)CCN(C(=O)c2ccsc2)CC1 | 1.08% | – | –
O=C(NCC1CCOCC1)Nc1cccc(Cl)c1 | 10.7% | – | –
Cc1ccc(-n2c(C3CCN(C(=O)c4ccoc4)CC3)n[nH]c2=O)cc1 | – | inactive | –
Cc1ccc(C(=O)N2CCC(c3nn(-c4ccccn4)c(=O)[nH]3)CC2)cc1 | -27.8% | – | –
Cc1occc1C(=O)N[C@@H]1CN(Cc2cccnc2)C[C@H]1CN(C)C | -0.747% | – | –
